Tested on: Vero E6 infected with SARS-CoV-2
Experiment: inhibition of SARS-CoV-2 cytopathic effect; higher = more antiviral protection, active = above 15
Conditions: 48 h

Measured: inhibition of SARS-CoV-2 cytopathic effect

CN1C(C(=O)Nc2ccccn2)=C(O)c2sc(Cl)cc2S1(=O)=O [lornoxicam]
inactive: 1 nM -2.9% | 8.33 nM -0.66% | 100 nM -1.36% | 833.33 nM 0.9% | 10000 nM -0.69%

CC[C@H](CO)Nc1nc(NCc2ccccc2)c2ncn(C(C)C)c2n1 [roscovitine]
inactive: 1 nM 1.02% | 8.33 nM 2.46% | 100 nM -0.4% | 833.33 nM -1.46% | 10000 nM -0.57%

CSc1ccc(C(=O)/C=C/c2cc(C)c(OC(C)(C)C(=O)O)c(C)c2)cc1 [elafibranor]
inactive: 1 nM -1.98% | 8.33 nM 1.58% | 100 nM -1.18% | 833.33 nM 2.15% | 10000 nM 3.31%

CCCC(CCC)C(=O)NCC(N)=O [valrocemide]
inactive: 1 nM 0.41% | 8.33 nM 1.83% | 100 nM 2.6% | 833.33 nM 0.66% | 10000 nM 3.56%

NC(CO)(CO)CO [trometamol]
inactive: 1 nM -0.18% | 8.33 nM -2.53% | 100 nM -0.26% | 833.33 nM 2.08% | 10000 nM 4.11%

CCN(CC)CCOc1ccccc1C(=O)CCc1ccccc1 [etafenone]
inactive: 1 nM 1.2% | 8.33 nM 0.17% | 100 nM -0.61% | 833.33 nM 0.23% | 10000 nM -3.07%

CCCOc1ccc(Br)cc1-c1cc(-c2ccc(Cl)cc2)[nH]c1-c1ccncc1
inactive: 1 nM -1.64% | 8.33 nM 0.84% | 100 nM 0.25% | 833.33 nM -0.83% | 10000 nM -5.61%

CC(C)(C)c1cc(NC(=O)Nc2ccc(-c3cn4c(n3)sc3cc(OCCN5CCOCC5)ccc34)cc2)no1 [quizartinib]
inactive: 1 nM -1.91% | 8.33 nM -0.28% | 100 nM 0.83% | 833.33 nM -4.72% | 10000 nM -4.89%

Cc1nc2c(OCc3ccccc3)cccn2c1CC#N
inactive: 1 nM -1.06% | 8.33 nM 0.99% | 100 nM 2.87% | 833.33 nM 0.07% | 10000 nM 1.07%

CC(C)=CCC/C(C)=C/CC/C(C)=C/CSc1ccccc1C(N)=O [farnesyl-thiosalicylic-acid-amide]
inactive: 1 nM -1.77% | 8.33 nM -2.42% | 100 nM -3.06% | 833.33 nM -5.68% | 10000 nM -2.46%

Fc1ccccc1CNCc1ccc(-c2ccnc3[nH]ccc23)cc1
inactive: 1 nM 4.68% | 8.33 nM 2.19% | 100 nM 0.04% | 833.33 nM -1.5% | 10000 nM -7.9%

COc1cc(Br)c(S(=O)(=O)Nc2ccc(Cl)c(O[C@@H]3CCN(C)C3)c2)cc1OC
inactive: 1 nM 1.45% | 8.33 nM 1.7% | 100 nM -0.06% | 833.33 nM -0.33% | 10000 nM -0.58%

CCCCc1ccc(O)cc1O [rucinol]
inactive: 1 nM -2.6% | 8.33 nM -3.11% | 100 nM 2.12% | 833.33 nM -0.13% | 10000 nM 0.4%

Nc1ncnc2c1ncn2[C@@H]1O[C@H](COP(=O)(O)OP(=O)(O)OP(=O)(O)OP(=O)(O)OC[C@H]2O[C@@H](n3cnc4c(N)ncnc43)[C@H](O)[C@@H]2O)[C@@H](O)[C@H]1O [diadenosine-tetraphosphate]
inactive: 1 nM 1.69% | 8.33 nM 0.56% | 100 nM 0.34% | 833.33 nM 1.06% | 10000 nM -1.97%

CCC(CC)COC(=O)[C@H](C)N[P@](=O)(OC[C@H]1O[C@@](C#N)(c2ccc3c(N)ncnn23)[C@H](O)[C@@H]1O)Oc1ccccc1 [Remdesivir]
inactive: 1 nM -0.54% | 8.33 nM 1.32% | 100 nM 1.51% | 833.33 nM 0.56% | 10000 nM 9.79%

CC=C1C(=O)C[C@H]2[C@@H]3CCC4=CC(=O)CC[C@]4(C)[C@H]3CC[C@]12C
inactive: 1 nM 0.03% | 8.33 nM -0.87% | 100 nM -1.56% | 833.33 nM -0.96% | 10000 nM 4.3%

CCCCC/C=C\C/C=C\CCCCCCCC(=O)NCCCC(=O)O [GABA-linoleamide]
inactive: 1 nM 0.87% | 8.33 nM 4.17% | 100 nM 1.92% | 833.33 nM -0.22% | 10000 nM -0.15%

O=c1cc(N2CCOCC2)oc2c1ccc1ccccc12
inactive: 1 nM -1.26% | 8.33 nM 2.98% | 100 nM -0.06% | 833.33 nM 0.08% | 10000 nM -1.32%

Source: the supplement of paper PMC13380429
